Measurements published in the supplement of paper PMC4709259.
Structures can show the parent of a compound that is named as a salt. ± gives the standard deviation.

What was measured:
[1] = tested on: Jurkat; experiment: mean cell size (FSC-A) relative to DMSO control (fraction of control); higher = larger cells; conditions: 48 h
In short: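 Jurkat cells seeded at 600 cells/µl were incubated 1 h, then exposed for 48h to the Enzo Screen-Well FDA Approved Drug Library v2.0 at 25µM in 0.9% (v/v) final DMSO. Drugs that cut counts below 20% of controls were diluted 10-fold and retested, down to 25nM. Cell count and mean cell size (forward scatter area) were read on an Accuri C6 flow cytometer, relative to solvent-only controls. Plates held 6-12 controls; values are means of 3 biological replicates.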

[2] = tested on: Jurkat; experiment: cell count relative to DMSO control (fraction of control); higher = more cells (less growth inhibition); conditions: 48 h

SMILES	mean cell size [1]	cell count [2]
O=P(O)(O)C(O)(Cn1ccnc1)P(=O)(O)O [Zoledronic Acid Monohydrate] (concentration: 25 µM)	0.938 ± 0.031	0.296 ± 0.11
NS(=O)(=O)Cc1noc2ccccc12 [Zonisamide] (concentration: 25 µM)	1 ± 0.05	0.561 ± 0.25
CC(=O)N1CCN(c2ccc(OCC3COC(Cn4ccnc4)(c4ccc(Cl)cc4Cl)O3)cc2)CC1 (configuration not stated) [Ketoconazole] (concentration: 25 µM)	0.84 ± 0.013	0.564 ± 0.035
Clc1ccc(COC(Cn2ccnc2)c2ccc(Cl)cc2Cl)cc1 (configuration not stated) [Econazole Nitrate] (concentration: 25 µM)	0.959 ± 0.03	0.774 ± 0.096
CCC(C)(C)C(=O)O[C@H]1C[C@@H](C)C=C2C=C[C@H](C)[C@H](CC[C@@H]3C[C@@H](O)CC(=O)O3)[C@H]21 [Simvastatin] (concentration: 25 µM)	1.05 ± 0.054	0.698 ± 0.029
CN(C)CCOC(=O)C(c1ccccc1)C1(O)CCCC1 (configuration not stated) [Cyclopentolate] (concentration: 25 µM)	0.996 ± 0.057	0.596 ± 0.08
C[C@@H](c1ncncc1F)[C@](O)(Cn1cncn1)c1ccc(F)cc1F [Voriconazole] (concentration: 25 µM)	0.963 ± 0.043	0.682 ± 0.1
Cc1nccn1CC1CCc2c(c3ccccc3n2C)C1=O (configuration not stated) [Ondansetron] (concentration: 25 µM)	0.97 ± 0.028	0.816 ± 0.074
c1ccc2c(CC3=NCCN3)cccc2c1 [Naphazoline·HCl] (concentration: 25 µM)	0.94 ± 0.024	0.864 ± 0.024
Oc1c(Cl)cc(Cl)c(Cl)c1Cc1c(O)c(Cl)cc(Cl)c1Cl [Hexachlorophene] (concentration: 2.5 µM)	0.904 ± 0.016	0.433 ± 0.035
O=C(C1CCCCC1)N1CC(=O)N2CCc3ccccc3C2C1 (configuration not stated) [Praziquantel] (concentration: 25 µM)	0.996 ± 0.028	0.781 ± 0.048
CC(CN1c2ccccc2Sc2ccccc21)N(C)C (configuration not stated) [Promethazine·HCl] (concentration: 25 µM)	0.994 ± 0.023	0.717 ± 0.16
C[C@H]1O[C@@H](O[C@H]2[C@@H](O)C[C@H](O[C@H]3[C@@H](O)C[C@H](O[C@H]4CC[C@@]5(C)[C@H](CC[C@@H]6[C@@H]5C[C@@H](O)[C@]5(C)[C@@H](C7=CC(=O)OC7)CC[C@]65O)C4)O[C@@H]3C)O[C@@H]2C)C[C@H](O)[C@@H]1O [Digoxin] (concentration: 25 nM)	0.91 ± 0.065	0.175 ± 0.093
COc1cc(NC(C)CCCN)c2ncccc2c1 (configuration not stated) [Primaquine Phosphate] (concentration: 25 µM)	1.01 ± 0.028	0.742 ± 0.042
CO[C@H]1O[C@@H]2O[C@@]3(C)CC[C@H]4[C@H](C)CC[C@@H]([C@H]1C)[C@@]24OO3 [Artemether] (concentration: 25 µM)	0.912 ± 0.047	0.632 ± 0.0091
COc1cc(C(=O)NCc2ccc(OCCN(C)C)cc2)cc(OC)c1OC [Trimethobenzamide·HCl] (concentration: 25 µM)	0.9923 ± 0.0096	1.07 ± 0.057
NS(=O)(=O)c1cc(C2(O)NC(=O)c3ccccc32)ccc1Cl (configuration not stated) [Chlorthalidone] (concentration: 25 µM)	1.03 ± 0.028	0.918 ± 0.044
COc1cc(C(=O)NS(=O)(=O)c2ccccc2C)ccc1Cc1cn(C)c2ccc(NC(=O)OC3CCCC3)cc12 [Zafirlukast] (concentration: 25 µM)	0.959 ± 0.06	0.381 ± 0.062
CC(=O)Nc1ccc(O)cc1 [Acetaminophen] (concentration: 25 µM)	1.03 ± 0.037	0.891 ± 0.031
C[C@@H](O)[C@H]1C(=O)N2C(C(=O)O)=C(S[C@@H]3CN[C@H](CNS(N)(=O)=O)C3)[C@H](C)[C@H]12 [Doripenem] (concentration: 25 µM)	0.94 ± 0.011	0.963 ± 0.12
CC(S)C(=O)NCC(=O)O (configuration not stated) [Tiopronin] (concentration: 25 µM)	0.956 ± 0.016	0.864 ± 0.17
CNNCc1ccc(C(=O)NC(C)C)cc1 [Procarbazine·HCl] (concentration: 25 µM)	1.01 ± 0.053	0.822 ± 0.1
N[C@@H](Cc1cc(I)c(Oc2ccc(O)c(I)c2)c(I)c1)C(=O)O [Liothyronine·Na] (concentration: 25 µM)	0.966 ± 0.02	0.648 ± 0.15

SMILES	mean cell size [1]	cell count [2]
COc1ccc2[nH]c([S+]([O-])Cc3ncc(C)c(OC)c3C)nc2c1 (configuration not stated) [Omeprazole] (concentration: 25 µM)	0.946 ± 0.035	0.946 ± 0.083
Cc1c2oc3c(C)ccc(C(=O)N[C@@H]4C(=O)N[C@H](C(C)C)C(=O)N5CCC[C@H]5C(=O)N(C)CC(=O)N(C)[C@@H](C(C)C)C(=O)O[C@@H]4C)c3nc-2c(C(=O)N[C@@H]2C(=O)N[C@H](C(C)C)C(=O)N3CCC[C@H]3C(=O)N(C)CC(=O)N(C)[C@@H](C(C)C)C(=O)O[C@@H]2C)c(N)c1=O [Dactinomycin (= Actinomycin D)] (concentration: 25 nM)	0.784 ± 0.019	0.49 ± 0.11
Oc1ccc(C2CNCCc3c2cc(O)c(O)c3Cl)cc1 (configuration not stated) [Fenoldopam Mesylate] (concentration: 25 µM)	0.886 ± 0.059	0.272 ± 0.13
Cn1c2ncnc-2c(O)n(C)c1=O [Oxtriphylline] (concentration: 25 µM)	0.953 ± 0.021	0.761 ± 0.13
C[N+](C)(C)CCOC(=O)CCC(=O)OCC[N+](C)(C)C [Succinylcholine Chloride·2H2O] (concentration: 25 µM)	0.943 ± 0.014	0.908 ± 0.081
C[C@H]1[C@H](NC(=O)/C(=N\OC(C)(C)C(=O)O)c2csc(N)n2)C(=O)N1S(=O)(=O)O [Aztreonam] (concentration: 25 µM)	0.927 ± 0.022	0.64 ± 0.086
Cc1ccsc1C(=CCCN1CCC[C@@H](C(=O)O)C1)c1sccc1C [Tiagabine·HCl] (concentration: 25 µM)	0.936 ± 0.064	0.839 ± 0.013
CCCN[C@H]1CCc2nc(N)sc2C1 [Pramipexole Dihydrochloride Monohydrate] (concentration: 25 µM)	1 ± 0.037	0.631 ± 0.011
CC1(C)S[C@@H]2[C@H](NC(=O)COc3ccccc3)C(=O)N2[C@H]1C(=O)O [Penicillin V Potassium] (concentration: 25 µM)	0.994 ± 0.015	1.09 ± 0.09
CN(C)CCC(c1ccc(Cl)cc1)c1ccccn1 (configuration not stated) [Chlorpheniramine Maleate] (concentration: 25 µM)	0.961 ± 0.02	0.917 ± 0.11
CC[C@]1(O)C[C@@H]2CN(CCc3c([nH]c4ccccc34)[C@@](C(=O)OC)(c3cc4c(cc3OC)N(C)[C@H]3[C@@](O)(C(=O)OC)[C@H](OC(C)=O)[C@]5(CC)C=CCN6CC[C@]43[C@@H]65)C2)C1 [Vinblastine Sulfate] (concentration: 25 nM)	0.971 ± 0.031	0.0701 ± 0.058
COc1ccc(CCN(C)CCCC(C#N)(c2ccc(OC)c(OC)c2)C(C)C)cc1OC (configuration not stated) [Verapamil·HCl] (concentration: 25 µM)	0.939 ± 0.025	0.756 ± 0.042
C[C@]12CC[C@@H]3c4ccc(OS(=O)(=O)O)cc4CC[C@H]3[C@@H]1CCC2=O [Estropipate] (concentration: 25 µM)	1.06 ± 0.069	0.747 ± 0.21
COC(=O)[C@@H]1CC2=CC(=O)CC[C@]2(C)[C@@]23O[C@@H]2C[C@@]2(C)[C@@H](CC[C@@]24CCC(=O)O4)[C@H]13 [Eplerenone] (concentration: 25 µM)	1.19 ± 0.035	0.521 ± 0.06
C[N+](C)(C)CC(=O)O [Betaine] (concentration: 25 µM)	0.945 ± 0.047	0.449 ± 0.066
CC12CC3CC(C)(C1)CC(N)(C3)C2 [Memantine·HCl] (concentration: 25 µM)	1 ± 0.061	0.797 ± 0.017
CC(=O)CC(c1ccccc1)c1c(O)c2ccccc2oc1=O (configuration not stated) [Warfarin·Na] (concentration: 25 µM)	1.04 ± 0.051	0.708 ± 0.045
CCCCCCCCCC(=O)N[C@@H](Cc1c[nH]c2ccccc12)C(=O)N[C@H](CC(N)=O)C(=O)N[C@@H](CC(=O)O)C(=O)N[C@@H]1C(=O)NCC(=O)N[C@@H](CCCN)C(=O)N[C@@H](CC(=O)O)C(=O)N[C@H](C)C(=O)N[C@@H](CC(=O)O)C(=O)NCC(=O)N[C@H](CO)C(=O)N[C@@H]([C@H](C)CC(=O)O)C(=O)N[C@@H](CC(=O)c2ccccc2N)C(=O)O[C@@H]1C [Daptomycin] (concentration: 25 µM)	0.975 ± 0.025	0.917 ± 0.039
CC(C)(O)c1ccccc1CC[C@@H](SCC1(CC(=O)O)CC1)c1cccc(/C=C/c2ccc3ccc(Cl)cc3n2)c1 [Montelukast·Na] (concentration: 25 µM)	1.02 ± 0.077	0.476 ± 0.16
CC1(C)O[C@@H]2C[C@H]3[C@@H]4CCC5=CC(=O)C=C[C@]5(C)[C@H]4[C@@H](O)C[C@]3(C)[C@]2(C(=O)CO)O1 [Desonide] (concentration: 25 µM)	0.948 ± 0.027	0.857 ± 0.014
C[C@H]1C[C@H]2[C@@H]3CCC4=CC(=O)C=C[C@]4(C)[C@@]3(F)[C@@H](O)C[C@]2(C)[C@@]1(O)C(=O)CO [Betamethasone] (concentration: 25 µM)	0.914 ± 0.018	0.764 ± 0.084
CC1Cc2ccccc2N1NC(=O)c1ccc(Cl)c(S(N)(=O)=O)c1 (configuration not stated) [Indapamide] (concentration: 25 µM)	0.978 ± 0.023	0.497 ± 0.11
O=C1c2c(O)ccc(O)c2C(=O)c2c(NCCNCCO)ccc(NCCNCCO)c21 [Mitoxantrone·HCl] (concentration: 25 nM)	1.43 ± 0.11	0.2 ± 0.063
